Laboratory results: PubChem BioAssay (EPA / NIEHS)
The source made the active and inactive calls. How the source made its calls: active means hit-call score of the fitted dose curve at least 0.9, where 1 is the maximum; inactive means score below 0.9.

Key:
Details in all cases: mRNA level, 48 h; actives raise or lower the signal
[1] = read-out: Broad substrate specificity ATP-binding cassette transporter ABCG2 (Homo sapiens) (UniProt Q9UNQ0); experiment: LTEA_HepaRG_ABCG2: Life Technologies and Expression Analysis (LTEA) Assay for ABC Transporter (ABCG2) using HepaRG (AID 2283465)
Method in brief: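 Differentiated HepaRG cells in serum-free induction medium were exposed for 48 h, in duplicate, to eight half-log concentrations up to 100 uM in 0.5% DMSO. ABCG2 mRNA was measured by TaqMan qRT-PCR, normalized to ACTB, GAPDH and POLR2A, and fitted bidirectionally versus DMSO.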

[2] = read-out: ATP-citrate lyase (ACLY), ACLY (gene 47); experiment: LTEA_HepaRG_ACLY: Life Technologies and Expression Analysis (LTEA) Assay for ATP-citrate lyase (ACLY) using HepaRG (AID 2283466)
Method in brief: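 Differentiated human HepaRG cells in serum-free induction medium exposed 48 h, in duplicate, to eight half-log concentrations from 100 uM top in 0.5% DMSO; ACLY mRNA measured by qRT-PCR, normalized to ACTB, GAPDH, POLR2A, fitted bidirectionally versus DMSO.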

[3] = read-out: Peroxisomal acyl-coenzyme A oxidase 1 (ACOX1) gene, ACOX1 (gene 51); experiment: LTEA_HepaRG_ACOX1: Life Technologies and Expression Analysis (LTEA) Assay for Peroxisomal acyl-coenzyme A oxidase 1 (ACOX1) gene using HepaRG (AID 2283467)
Method in brief: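 Differentiated human HepaRG cells were exposed in duplicate for 48 h in serum-free induction medium to eight half-log concentrations up to 100 uM in 0.5% DMSO. ACOX1 mRNA was then quantified by TaqMan qRT-PCR, normalized to ACTB, GAPDH and POLR2A.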

[4] = read-out: Bcl-2 (BAD) gene, BAD (gene 572); experiment: LTEA_HepaRG_BAD: Life Technologies and Expression Analysis (LTEA) Assay for Bcl-2 (BAD) gene using HepaRG (AID 2283469)
Method in brief: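 Differentiated human HepaRG cells in serum-free induction medium were exposed in duplicate for 48 h to eight concentrations (top 100 uM, half-log steps, 0.5% DMSO). BAD mRNA was quantified by qRT-PCR normalised to ACTB, GAPDH and POLR2A, with bidirectional fitting versus DMSO.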

[5] = read-out: Bcl-2 (BAX) gene, BAX (gene 581); experiment: LTEA_HepaRG_BAX: Life Technologies and Expression Analysis (LTEA) Assay for Bcl-2 (BAX) gene using HepaRG (AID 2283470)
Method in brief: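 Differentiated HepaRG cells exposed 48 h in serum-free induction medium, eight half-log concentrations from 100 uM, in duplicate, 0.5% DMSO vehicle. BAX mRNA by TaqMan qRT-PCR, normalised to ACTB, GAPDH and POLR2A.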

[6] = read-out: adenosine kinase (ADK) gene, ADK (gene 132); experiment: LTEA_HepaRG_ADK: Life Technologies and Expression Analysis (LTEA) Assay for adenosine kinase (ADK) gene using HepaRG (AID 2283471)
Method in brief: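 Read-out is ADK transcript level measured by qRT-PCR and normalised to three housekeeping genes. Cells are human HepaRG, dosed for 48 h at up to 100 uM in 0.5% DMSO. Gain or loss of signal is fitted against DMSO controls.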

[7] = read-out: Alpha-fetoprotein (AFP) gene, AFP (gene 174); experiment: LTEA_HepaRG_AFP: Life Technologies and Expression Analysis (LTEA) Assay for Alpha-fetoprotein (AFP) gene using HepaRG (AID 2283472)
Method in brief: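 Differentiated human HepaRG cells exposed 48 h in serum-free induction medium, 8-point half-log series from 100 uM in 0.5% DMSO, duplicate. AFP mRNA by qRT-PCR, normalized to ACTB, GAPDH, POLR2A; bidirectional fit vs DMSO.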

BCL2L11 (gene 10018) = experiment: LTEA_HepaRG_BCL2L11: Life Technologies and Expression Analysis (LTEA) Assay for Bcl-2 (BCL2L11) gene using HepaRG (AID 2283473)
Method in brief: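 Differentiated human HepaRG cells were exposed 48 h in serum-free induction medium to eight half-log concentrations up to 100 uM in 0.5% DMSO, in duplicate. BCL2L11 mRNA was quantified by TaqMan qRT-PCR, normalized to ACTB, GAPDH and POLR2A; induction or repression fitted versus DMSO.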

[8] = read-out: Apolipoprotein A-V (APOA5) gene, APOA5 (gene 116519); experiment: LTEA_HepaRG_APOA5: Life Technologies and Expression Analysis (LTEA) Assay for Apolipoprotein A-V (APOA5) gene using HepaRG (AID 2283474)
Method in brief: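 Differentiated HepaRG cells in serum-free induction medium, exposed 48 h in duplicate to eight half-log concentrations topping at 100 uM (0.5% DMSO). APOA5 mRNA by Fluidigm TaqMan qRT-PCR, normalized to ACTB, GAPDH and POLR2A; bidirectional fit versus DMSO.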

[9] = read-out: Apoptosis regulator Bcl-2 (Homo sapiens) (UniProt P10415); experiment: LTEA_HepaRG_BCL2: Life Technologies and Expression Analysis (LTEA) Assay for Bcl-2 gene using HepaRG (AID 2283475)
Method in brief: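 Differentiated human HepaRG cells in serum-free induction medium exposed 48 h, in duplicate, to 8-point half-log series from 100 uM in 0.5% DMSO. BCL2 mRNA by qRT-PCR (TaqMan/Fluidigm), normalized to ACTB, GAPDH, POLR2A; bidirectional fit against DMSO.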

Caspase-3 (Homo sapiens) = Caspase-3 (Homo sapiens) (UniProt P42574); experiment: LTEA_HepaRG_CASP3: Life Technologies and Expression Analysis (LTEA) Assay for cysteine-aspartic acid protease (CASP3) using HepaRG (AID 2283477)
Sequence of Caspase-3 (Homo sapiens) (P42574 whole entry, looked up): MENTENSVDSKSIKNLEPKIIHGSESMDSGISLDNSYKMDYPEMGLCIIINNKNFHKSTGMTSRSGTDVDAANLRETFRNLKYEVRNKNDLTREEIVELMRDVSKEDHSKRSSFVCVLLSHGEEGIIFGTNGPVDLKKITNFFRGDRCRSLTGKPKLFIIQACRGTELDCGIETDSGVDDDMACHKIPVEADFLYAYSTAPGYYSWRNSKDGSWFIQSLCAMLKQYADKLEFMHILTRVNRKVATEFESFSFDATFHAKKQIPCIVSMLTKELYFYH
Method in brief: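 Differentiated HepaRG cells, plated 48 h, were treated in duplicate in serum-free induction medium for 48 h with eight half-log concentrations up to 100 uM in 0.5% DMSO. CASP3 mRNA measured by qRT-PCR, normalized to ACTB, GAPDH, POLR2A.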

[10] = read-out: Cytochrome P450 (CYP24A1), CYP24A1 (gene 1591); experiment: LTEA_HepaRG_CYP24A1: Life Technologies and Expression Analysis (LTEA) Assay for Cytochrome P450 (CYP24A1) using HepaRG (AID 2283478)
Method in brief: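 HepaRG cells plated 48 h, then exposed in duplicate in serum-free induction medium for 48 h to 8-point half-log series from 100 uM in 0.5% DMSO. CYP24A1 mRNA by Fluidigm qRT-PCR, normalized to ACTB, GAPDH, POLR2A; bidirectional fit versus DMSO.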

[11] = read-out: cysteine-aspartic acid protease (CASP8), CASP8 (gene 841); experiment: LTEA_HepaRG_CASP8: Life Technologies and Expression Analysis (LTEA) Assay for cysteine-aspartic acid protease (CASP8) using HepaRG (AID 2283480)
Method in brief: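 Differentiated human HepaRG cells, plated 48 h then switched to serum-free induction medium, were exposed in duplicate for 48 h to 8 half-log concentrations up to 100 uM in 0.5% DMSO. CASP8 mRNA was quantified by qRT-PCR, normalized to ACTB/GAPDH/POLR2A.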

[12] = read-out: Cytochrome P450 (CYP2B6), CYP2B6 (gene 1555); experiment: LTEA_HepaRG_CYP2B6: Life Technologies and Expression Analysis (LTEA) Assay for Cytochrome P450 (CYP2B6) using HepaRG (AID 2283481)
Method in brief: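 Differentiated human HepaRG cells in serum-free induction medium, dosed in duplicate for 48 h over 8 half-log concentrations topping at 100 uM (0.5% DMSO). CYP2B6 mRNA measured by TaqMan qRT-PCR, normalized to ACTB, GAPDH, POLR2A; bidirectional fit versus DMSO.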

[13] = read-out: Cytochrome P450 2C19 (Homo sapiens) (UniProt P33261); experiment: LTEA_HepaRG_CYP2C19: Life Technologies and Expression Analysis (LTEA) Assay for CYP2C19 using HepaRG (AID 2283482)
Method in brief: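 Differentiated HepaRG cells in serum-free induction medium exposed 48 h in duplicate, 8 concentrations from 100 uM by half-log steps in 0.5% DMSO. CYP2C19 mRNA measured by TaqMan qRT-PCR, normalized to ACTB, GAPDH, POLR2A. Bidirectional fit versus DMSO.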

CYP2C8 (gene 1558) = experiment: LTEA_HepaRG_CYP2C8: Life Technologies and Expression Analysis (LTEA) Assay for CYP2C8 using HepaRG (AID 2283483)
Method in brief: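 Differentiated human HepaRG cells were exposed for 48 h in serum-free induction medium to eight half-log concentrations up to 100 uM in 0.5% DMSO, in duplicate. CYP2C8 mRNA was measured by TaqMan qRT-PCR, normalized to ACTB, GAPDH and POLR2A, and fitted bidirectionally against DMSO.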

[14] = read-out: Alkaline Phosphatase, Placental (ALPP) gene, ALPP (gene 250); experiment: LTEA_HepaRG_ALPP: Life Technologies and Expression Analysis (LTEA) Assay for Alkaline Phosphatase, Placental (ALPP) gene using HepaRG (AID 2283468)
Method in brief: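 HepaRG cells plated 48 h, then exposed in duplicate for 48 h in serum-free induction medium to 8-point half-log series from 100 uM in 0.5% DMSO. ALPP mRNA by TaqMan qRT-PCR, normalized to ACTB/GAPDH/POLR2A; bidirectional fit versus DMSO.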

[15] = read-out: Bcl-2 (BID) gene, BID (gene 637); experiment: LTEA_HepaRG_BID: Life Technologies and Expression Analysis (LTEA) Assay for Bcl-2 (BID) gene using HepaRG (AID 2283476)
Method in brief: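 Gene expression by qRT-PCR in HepaRG cells after 48 h exposure, duplicate wells, eight half-log concentrations topping at 100 uM in 0.5% DMSO. Normalized to ACTB, GAPDH, POLR2A; bidirectional fitting relative to DMSO.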

[16] = read-out: Cytochrome P450 (CYP1A2), CYP1A2 (gene 1544); experiment: LTEA_HepaRG_CYP1A2: Life Technologies and Expression Analysis (LTEA) Assay for Cytochrome P450 (CYP1A2) using HepaRG (AID 2283479)
Method in brief: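 Differentiated human HepaRG cells in serum-free induction medium exposed 48 hours in duplicate to 8 half-log concentrations from 100 uM, 0.5% DMSO. CYP1A2 mRNA quantified by qRT-PCR, normalized to ACTB, GAPDH and POLR2A; bidirectional fitting versus DMSO.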

Sequence of Broad substrate specificity ATP-binding cassette transporter ABCG2 (Homo sapiens) (Q9UNQ0 whole entry, looked up): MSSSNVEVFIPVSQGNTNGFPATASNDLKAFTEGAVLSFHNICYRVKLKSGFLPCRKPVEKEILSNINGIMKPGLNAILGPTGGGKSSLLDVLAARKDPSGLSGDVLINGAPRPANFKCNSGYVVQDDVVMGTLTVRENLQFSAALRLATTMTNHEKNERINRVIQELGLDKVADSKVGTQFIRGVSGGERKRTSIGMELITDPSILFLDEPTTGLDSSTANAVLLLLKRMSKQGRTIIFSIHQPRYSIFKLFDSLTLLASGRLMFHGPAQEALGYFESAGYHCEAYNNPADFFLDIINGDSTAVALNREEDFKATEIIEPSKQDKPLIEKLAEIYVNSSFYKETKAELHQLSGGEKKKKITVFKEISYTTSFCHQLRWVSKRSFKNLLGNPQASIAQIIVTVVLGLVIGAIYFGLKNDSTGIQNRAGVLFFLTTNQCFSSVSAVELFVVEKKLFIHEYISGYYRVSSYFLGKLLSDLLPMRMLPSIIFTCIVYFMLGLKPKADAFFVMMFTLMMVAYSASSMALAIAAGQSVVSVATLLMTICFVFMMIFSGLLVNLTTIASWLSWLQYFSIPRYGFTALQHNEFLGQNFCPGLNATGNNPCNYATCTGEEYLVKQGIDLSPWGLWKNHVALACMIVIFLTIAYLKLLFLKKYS
Sequence of Apoptosis regulator Bcl-2 (Homo sapiens) (P10415 whole entry, looked up): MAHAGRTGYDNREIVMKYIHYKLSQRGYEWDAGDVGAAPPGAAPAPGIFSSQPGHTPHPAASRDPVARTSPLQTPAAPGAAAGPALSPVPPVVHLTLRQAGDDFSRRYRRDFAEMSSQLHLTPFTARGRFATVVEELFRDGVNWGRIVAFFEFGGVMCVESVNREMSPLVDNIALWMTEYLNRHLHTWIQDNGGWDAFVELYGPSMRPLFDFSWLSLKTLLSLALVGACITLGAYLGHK
Sequence of Cytochrome P450 2C19 (Homo sapiens) (P33261 whole entry, looked up): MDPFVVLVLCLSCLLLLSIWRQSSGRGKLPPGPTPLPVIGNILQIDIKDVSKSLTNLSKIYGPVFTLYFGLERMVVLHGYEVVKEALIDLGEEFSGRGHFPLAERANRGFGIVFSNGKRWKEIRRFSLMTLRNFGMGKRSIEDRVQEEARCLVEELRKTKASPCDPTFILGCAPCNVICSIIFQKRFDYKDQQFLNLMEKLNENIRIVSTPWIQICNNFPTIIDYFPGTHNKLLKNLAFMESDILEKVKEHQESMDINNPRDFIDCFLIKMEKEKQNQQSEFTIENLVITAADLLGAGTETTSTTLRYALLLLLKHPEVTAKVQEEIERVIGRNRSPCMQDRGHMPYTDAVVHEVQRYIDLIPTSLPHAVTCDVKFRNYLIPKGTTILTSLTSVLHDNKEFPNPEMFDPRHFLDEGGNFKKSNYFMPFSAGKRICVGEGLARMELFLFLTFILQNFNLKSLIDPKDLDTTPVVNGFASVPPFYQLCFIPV

Q: Which results are given for Cc1ccc(C(C)C)cc1?
A: outcome [1]: inactive; outcome [2]: inactive; outcome [3]: inactive; outcome [4]: inactive; outcome [5]: inactive; outcome [6]: inactive; outcome [7]: inactive; outcome (BCL2L11 (gene 10018)): inactive; outcome [8]: inactive; outcome [9]: inactive; outcome (Caspase-3 (Homo sapiens)): inactive; outcome [10]: inactive; outcome [11]: inactive; outcome [12]: inactive; outcome [13]: inactive; outcome (CYP2C8 (gene 1558)): inactive

Q: Which outcome [1] does the source give for O=C1c2ccccc2C(=O)N1CCc1noc(-c2ccc(CN3CCCCCC3)s2)n1 here?
A: inactive

Q: What about the outcome [2] of the same compound?
A: inactive

Q: What about the outcome [3] of the same compound?
A: inactive

Q: What about the outcome [4] of the same compound?
A: inactive

Q: And the outcome [5]?
A: inactive

Q: What about the outcome [6] of the same compound?
A: inactive

Q: And the outcome [7]?
A: inactive

Q: What about the outcome (BCL2L11 (gene 10018)) of the same compound?
A: inactive

Q: And the outcome [8]?
A: inactive

Q: What about the outcome [9] of the same compound?
A: inactive

Q: What about the outcome (Caspase-3 (Homo sapiens)) of the same compound?
A: inactive

Q: And the outcome [10]?
A: inactive

Q: What about the outcome [11] of the same compound?
A: inactive

Q: And the AC50 [12]?
A: 27.9 µM (active)

Q: What about the outcome [13] of the same compound?
A: inactive

Q: What about the outcome (CYP2C8 (gene 1558)) of the same compound?
A: inactive

Q: With Cc1cc(F)ccc1-c1cc(N2CC[C@@H](O)[C@H]2CO)ncc1N(C)C(=O)C(C)(C)c1cc(C(F)(F)F)cc(C(F)(F)F)c1 as the compound, how does the AC50 [1] read?
A: 16.7 µM (active)

Q: What about the outcome [2] of the same compound?
A: inactive

Q: And the AC50 [3]?
A: 8.09 µM (active)

Q: What about the AC50 [14] of the same compound?
A: 16.5 µM (active)

Q: And the AC50 [4]?
A: 72.1 µM (active)

Q: And the AC50 [5]?
A: 74.8 µM (active)

Q: And the outcome [6]?
A: inactive

Q: What about the AC50 [7] of the same compound?
A: 18 µM (active)

Q: And the AC50 (BCL2L11 (gene 10018))?
A: 52.7 µM (active)

Q: And the AC50 [8]?
A: 12.9 µM (active)

Q: What about the AC50 [9] of the same compound?
A: 19.7 µM (active)

Q: What about the outcome [15] of the same compound?
A: inactive

Q: What about the AC50 (Caspase-3 (Homo sapiens)) of the same compound?
A: 76.6 µM (active)

Q: And the outcome [10]?
A: inactive

Q: And the AC50 [16]?
A: 21.1 µM (active)

Q: And the outcome [11]?
A: inactive

Q: What about the AC50 [12] of the same compound?
A: 22.3 µM (active)

Q: And the AC50 [13]?
A: 23.7 µM (active)

Q: What about the AC50 (CYP2C8 (gene 1558)) of the same compound?
A: 21.4 µM (active)

Q: Which results are given for CN(C)c1ccc(C(=C2C=CC(=[N+](C)C)C=C2)c2ccc(N(C)C)cc2)cc1?
A: outcome [1]: inactive; AC50 [2]: 12.5 µM (active); AC50 [3]: 12.9 µM (active); AC50 [14]: 3.9 µM (active); outcome [5]: inactive; AC50 [6]: 20.7 µM (active); AC50 [7]: 1.91 µM (active); AC50 (BCL2L11 (gene 10018)): 23.5 µM (active); AC50 [8]: 5.32 µM (active); AC50 [9]: 5 µM (active); AC50 (Caspase-3 (Homo sapiens)): 12.1 µM (active); outcome [10]: inactive; outcome [11]: inactive; AC50 [12]: 3.45 µM (active); AC50 [13]: 5.94 µM (active); AC50 (CYP2C8 (gene 1558)): 3.61 µM (active)
